Many of the other results were omitted from the sample, so hits are more common in it than they were.
PKM2 inh = qHTS Assay for Inhibitors of Human Muscle isoform 2 Pyruvate Kinase | Pyruvate kinase PKM (Homo sapiens), P14618 | purified PKM2, ATP generation, Kinase-Glo luminescence | Potency, µM (series often up to 57.5 µM), for the others: at the top dose activity change, negative = inhibition, hits mostly inhibitors | hit rate 0.058% among 260,000; further: potency means the concentration at half of the fitted maximal effect; nearly all actives have a fitted effect of over 60% in size
Target sequence (P14618 whole entry, looked up, canonical isoform): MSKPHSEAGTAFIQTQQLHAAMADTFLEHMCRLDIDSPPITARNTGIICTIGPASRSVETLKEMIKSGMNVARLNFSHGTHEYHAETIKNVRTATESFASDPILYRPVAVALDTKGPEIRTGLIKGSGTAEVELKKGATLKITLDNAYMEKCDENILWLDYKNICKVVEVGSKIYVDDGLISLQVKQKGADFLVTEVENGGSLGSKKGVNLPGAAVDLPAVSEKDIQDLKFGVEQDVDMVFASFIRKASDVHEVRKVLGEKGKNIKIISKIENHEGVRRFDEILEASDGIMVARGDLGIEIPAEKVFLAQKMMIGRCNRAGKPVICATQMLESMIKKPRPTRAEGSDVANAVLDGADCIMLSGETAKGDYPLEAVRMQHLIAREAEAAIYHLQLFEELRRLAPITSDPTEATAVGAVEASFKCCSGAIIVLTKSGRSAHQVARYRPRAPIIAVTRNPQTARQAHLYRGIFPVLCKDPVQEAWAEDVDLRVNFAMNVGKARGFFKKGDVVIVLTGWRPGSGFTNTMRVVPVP
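Coupled luciferase luminescence (Kinase-Glo) detects ATP generated from 0.1 mM ADP and 0.5 mM PEP in imidazole buffer pH 7.2 with KCl, MgCl2; 1 h at room temperature. Enzyme at intermediate activity; normalized to uninhibited and no-enzyme controls.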
PKM2 inh CRC = Confirmation Concentration-Response Assay for Inhibitors of Human Muscle isoform 2 Pyruvate Kinase. purified hPK-M2, Kinase-Glo ATP luminescence, 1 h. Potency, µM (doses to about 57.5 µM), without a hit: at the highest dose activity change, negative = inhibition, usual class: inhibitors. AID 2263, 2010. hit rate 50% among 55. shares compounds with PKM2 inh
PKM2 FLuc cs = Secondary assay for Inhibitors of Human Pyruvate Kinase M2 isoform: FLuc Counterscreen. Kinase-Glo firefly luciferase, luminescence, 8 min. Potency, µM (doses to about 57.5 µM), for inactives: at the highest dose activity, negative = inhibition, most hits filed as inhibitors. shares compounds with PKM2 inh. hit rate 30% among 55
PKM2 LDH couple = Secondary assay for Inhibitors of Human Pyruvate Kinase M2 isoform; Potency, µM (doses to about 57.5 µM), inactives show top-dose activity change, negative = inhibition, actives largely listed as inhibitors; purified hPK-M2, LDH-coupled NADH fluorescence kinetic; 55 tested, under 10 active; shares compounds with PKM2 inh; AID 2267, 2010
An asterisk follows results filed as active. The call rests on the fitted dose curve; in most records, active means well fitted curve in the direction sought with a large enough effect; inconclusive means small, poorly fitted or top-dose-only effect, or another doubt; inactive means no such curve, though single readings can be large; an effect the other way counts as inactive or inconclusive.

`Cc1nc([N+](=O)[O-])cn1CC(O)c1ccc(-c2ccccc2)cc1` (stereo not given) gave PKM2 inh -6%.
Screening C[C@H](NC(N)=O)C(=O)N1CCN(S(=O)(=O)c2ccc3ccccc3c2)CC1 returned PKM2 inh 38%.
Screening O=C1CCC(=O)N1c1cccc(-c2nc3ccccc3o2)c1 returned PKM2 inh 27%.
`Cc1nn(-c2nc3ccccc3[nH]2)c(=O)c2ccccc12` gave PKM2 inh 16µM*.
Screening COc1cccc(-c2nnc(SCC(=O)Nc3cc(C)on3)o2)c1 returned PKM2 inh 42%.

Bioassay records: PubChem, National Center for Advancing Translational Sciences (NCATS)
